From PubChem BioAssay (NCI)
The panel holds about 79,000 compounds, 15% with a hit somewhere; the sample as a whole holds those more often. No stated cut-off is given here; in the data, active means growth inhibition above about 70%; inactive means the rest. Where a SMILES comes first, the peptide text is derived from it. The star is where a group is joined. Boc = CC(C)(C)OC(=O)*

Key:
[1] = NCI Yeast Anticancer Drug Screen. Data for the rad50 strain (AID 155);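 further: 0% = growth of vehicle-only cultures of the same strain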; settings: S. cerevisiae rad50 strain growth inhibition, hits give high values; at 50.0 µM unless noted
In short: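 A DNA repair-deficient yeast mutant serves as the test organism; compound-induced growth inhibition is calculated against vehicle-treated cells.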

[2] = NCI Yeast Anticancer Drug Screen. Data for the mec2-1 strain (AID 157); settings: S. cerevisiae mec2-1 strain, hits give high values; at 50.0 µM unless noted
In short: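 Test agents were screened against the mec2-1 yeast strain, with defined DNA repair or cell cycle alteration. Growth was scored as inhibition against vehicle-only controls.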

[3] = NCI Yeast Anticancer Drug Screen. Data for the sgs1 mgt1 strain (AID 161);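 further: 0% = growth of cultures given vehicle only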; settings: S. cerevisiae sgs1 mgt1 strain, hits give high values; at 50.0 µM unless noted
In short: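 Read-out: growth inhibition vs vehicle controls. Cells: mutant yeast strain deficient in DNA damage repair.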

[4] = NCI Yeast Anticancer Drug Screen. Data for the cln2 rad14 strain (AID 165);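 further: 0% = growth equal to vehicle treated cultures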; settings: S. cerevisiae cln2 rad14 strain, hits give high values; at 50.0 µM unless noted
In short: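 Growth of compound-exposed yeast (cln2 rad14 genotype) measured and expressed as inhibition relative to vehicle.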

[5] = NCI Yeast Anticancer Drug Screen. Data for the bub3 strain (AID 167); settings: S. cerevisiae bub3 mutant strain, hits give high values; at 50.0 µM unless noted
In short: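 Inhibition values come from growth of compound-treated mutant yeast normalised to vehicle-treated controls.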

[6] = NCI Yeast Anticancer Drug Screen. Data for the mlh1 rad18 strain (AID 175); settings: S. cerevisiae mlh1 rad18 strain growth inhibition, hits give high values; at 50.0 µM unless noted
In short: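 In this whole-cell yeast screen, a strain with altered DNA damage repair is challenged with compound, and its growth is measured against matched vehicle-treated controls.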

Measured: growth inhibition

Cc1ccc([N+](=O)[O-])cc1N
inactive: [1] 31% | [2] 25.4% | [3] 4.15% | [4] 23.2% | [5] 17.1% | [6] 14.7%

COC(=O)C(Cc1c[nH]c2ccccc12)NC(=O)C(Cc1c[nH]c2ccccc12)NC(=O)C(Cc1c[nH]c2ccccc12)NC(=O)C(Cc1c[nH]c2ccccc12)NC(=O)C(Cc1c[nH]c2ccccc12)NC(=O)C(Cc1c[nH]c2ccccc12)NC(=O)OC(C)(C)C (stereo not given) (Boc-WWWWWW-OMe; configuration not given here)
inactive: [1] -6.8% | [2] -12.7% | [3] -18.4% | [4] 7.25% | [5] 8.25% | [6] 16.4%

COc1cc(/C=C/c2ccc(N(C)C)cc2)oc(=O)c1
inactive: [1] 21.5% | [2] 5.45% | [3] 26.6% | [4] 6.85% | [5] 5.65% | [6] 0.25%

Nc1c(Cl)ncnc1NCc1ccco1
inactive: [1] 5.25% | [2] -4.2% | [3] -13.8% | [4] -13.8% | [5] -1.05% | [6] -7.85%

CCN(CC)CCN(C(=O)C(C)(C)C)c1ccccc1N
inactive: [1] -30.8% | [2] -27.9% | [3] -17.1% | [4] -18.6% | [5] -19.1% | [6] -4%

O=C1NC2OCC(O)C(O)C2O1 (stereo not given)
inactive: [1] 4.6% | [2] 10.1% | [3] -4.15% | [4] 12.4% | [5] 22.4% | [6] 6.45%

COc1ccc(CCn2c(=O)c3ccccc3n(C)c2=O)cc1
inactive: [1] 17.9% | [2] -4.2% | [3] 13.2% | [4] 34.2% | [5] 41.6% | [6] 0.8%

O=C(COCC(=O)N/N=C/C=C/c1ccccc1)N/N=C/C=C/c1ccccc1
inactive: [1] 7.7% | [2] -6.3% | [3] -0.65% | [4] 3.35% | [5] -2.95% | [6] 19.2%

CCOC(=O)c1nc(N)nc(N)c1-c1ccc(Cl)cc1
inactive: [1] 3.6% | [2] 10.7% | [3] -3.4% | [4] -4.9% | [5] 15.6% | [6] -1.2%

CCOC(=O)c1cnc(NN)[nH]c1=O
inactive: [1] -5.3% | [2] -4.9% | [3] -10.6% | [4] -46.4% | [5] -13.8% | [6] -4.65%

COc1ccc(-n2c(N)c(C#N)[nH]c2=O)cc1
inactive: [1] -8.7% | [2] -36.1% | [3] -14% | [4] -11.8% | [5] 6.05% | [6] -21.3%

Cc1ccc(N2C(=O)C3CSCN3C2=O)cc1 (stereo not given)
inactive: [1] 31.2% | [2] 19.8% | [3] 6.85% | [4] 4.9% | [5] 9% | [6] 6.25%

CCOC(=O)NC(=O)c1cn(CCCCCCCCCCC(=O)N2CCN(CCn3cc(C(=O)NC(=O)OCC)c(=O)[nH]c3=O)CC2)c(=O)[nH]c1=O
inactive: [1] 27.2% | [2] 18.4% | [3] 17.9% | [4] 5.8% | [5] -6.2% | [6] 6.45%

NNC(=O)Cc1ccc(Cl)c2ccccc12
inactive: [1] 5.8% | [2] -17.9% | [3] 3.6% | [4] -75.9% | [5] -5.2% | [6] 8.85%

COc1ccc(COC(=O)Nc2ccc(Br)cc2)c(OC)c1
inactive: [1] -5.05% | [2] 33.6% | [3] 27.2% | [4] -16.6% | [5] 16.8% | [6] 9.55%

NC(COC(=O)NCCCl)C(=O)O (stereo not given)
inactive: [1] 12.7% | [2] -6.95% | [3] -0.35% | [4] -11.5% | [5] 22.1% | [6] 18.6%

CC(=O)NNc1nc(C)c(C(=O)/C=C/c2ccc(NC(C)=O)cc2)s1
inactive: [1] 21.9% | [2] 16.1% | [3] 0.3% | [4] 9.15% | [5] 22.2% | [6] 31.5%

COC(=O)CC1CCS(=O)(=O)C1 (stereo not given)
inactive: [1] -6.6% | [2] 6.35% | [3] -5.7% | [4] -37.4% | [5] -4.4% | [6] 0%

O=NN1C(c2ccccc2)CNC(=O)CC1c1ccccc1 (stereo not given)
inactive: [1] -27% | [2] -1.4% | [3] -1.65% | [4] -8% | [5] 20.6% | [6] -18.2%

O=C1c2ccccc2C(=O)N1CCCCCCS(=O)(=O)Cl
inactive: [1] 13.7% | [2] 10.9% | [3] -2.75% | [4] -16.9% | [5] -7.35% | [6] 0.55%
